Experimental findings from PubChem BioAssay (NCATS) are described below.

Test [1] concerns the target Lysosomal acid glucosylceramidase (Homo sapiens) (UniProt P04062). The test can be described thus: Glucocerebrosidase-p2 (AID 348; in the data active = potency below about 10 µM; also: potency is read from the fitted curve at half-maximal effect). The note with it: purified GBA, blue fluorogenic substrate, 40 min. The procedure, abridged: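 Normal human glucocerebrosidase (0.2 nM) with blue fluorogenic substrate (80 uM final) in citrate/phosphate pH 5.9 with 10mM sodium taurocholate, 0.01% tween-20; 40 min RT, NaOH/glycine stop; fluorescence Ex 365/Em 440; AC50 from a titration from 0.6 nM upwards.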

The nature of test [2]: AP1 Signaling Pathway (AID 357). Also: % is scaled to controls: 0 for no effect and ±100 for the full control effect. The following applies: ME-180 AP-1-bla reporter, EGF-induced, beta-lactamase ratio, 5 h; at 7.69 µM (top of the series) unless noted. The procedure, abridged: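 Read-out was the 460nm/530nm emission ratio (excitation 405nm) after CCF4 loading for 2.5 hours at room temperature. Cells carried an AP-1-driven beta-lactamase reporter, were stimulated with EC50 EGF plus compound for 5 hours, and AC50 values came from titrations.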

For test [3], the target named is Cytochrome P450 1A2 (Homo sapiens) (UniProt P05177). The test is described as follows: p450-cyp1a2 (AID 410; calls by dose curve; also: potency is read from the fitted curve at half-maximal effect;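 as to activity change, negative = inhibition: -100% = full effect of reference inhibitor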). The following applies: recombinant CYP1A2, luciferin-ME demethylation, luminescence; series mostly up to 11.4 µM. The procedure, abridged: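 O-Demethylation of luciferin 6' methyl ether by human CYP1A2 is monitored as luciferase luminescence. Substrate sits at Km (100uM); enzyme is 20nM. Values are scaled to 57 uM furafylline as maximal inhibition.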
Cytochrome P450 1A2 (Homo sapiens), sequence (P05177 whole entry, looked up): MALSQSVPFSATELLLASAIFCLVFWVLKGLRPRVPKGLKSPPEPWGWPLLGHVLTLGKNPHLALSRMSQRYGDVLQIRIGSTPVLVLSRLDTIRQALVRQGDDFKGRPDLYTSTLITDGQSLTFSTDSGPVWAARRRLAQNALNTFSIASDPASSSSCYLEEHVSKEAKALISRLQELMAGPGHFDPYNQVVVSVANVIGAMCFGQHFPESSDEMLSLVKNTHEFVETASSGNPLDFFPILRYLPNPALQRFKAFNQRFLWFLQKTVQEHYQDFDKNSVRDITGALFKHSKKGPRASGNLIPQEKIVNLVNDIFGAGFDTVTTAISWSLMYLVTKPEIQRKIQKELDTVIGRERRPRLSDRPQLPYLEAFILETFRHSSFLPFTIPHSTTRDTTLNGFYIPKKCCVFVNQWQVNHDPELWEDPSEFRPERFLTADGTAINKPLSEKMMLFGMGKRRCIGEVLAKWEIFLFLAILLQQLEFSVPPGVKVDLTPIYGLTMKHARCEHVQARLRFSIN

Test [4] is described as follows: NFAT Signaling Pathway (AID 444).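 Also: carbachol stimulus at about its EC50 of 1 µM final; % is scaled to controls: 0 for no effect and ±100 for the full control effect.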 The note with it: Jurkat NFAT-bla M1, carbachol, beta-lactamase ratio, 5 h; at 7.69 µM (top of the series) unless noted. The procedure, abridged:
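Jurkat cells carrying an NFAT-driven β-lactamase reporter and co-transfected muscarinic M1 receptor were treated with compound plus carbachol (1 uM final, an EC50 level) for 5 h at 37 °C. CCF4 loading followed for 1 h at RT; 460/530 nm ratio gave %activity.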

Test [5] is described as follows: Stat Signaling Pathway (AID 446).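 Also: ME-180 cervical cancer cells given 40 pM IL-6 alongside compound; SIE-controlled beta-lactamase reporter measured as 460/530 nm FRET emission ratio; % is scaled to controls: 0 for no effect and ±100 for the full control effect.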 The note with it: ME-180 (cervical carcinoma) SIE beta-lactamase reporter, IL-6 stimulated, 5 h; at 7.69 µM (top of the series) unless noted. The procedure, abridged:
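Compound effects on IL-6-induced STAT reporter activity were measured in ME-180 cells. After overnight culture, cells were co-treated with 40 pM IL-6 for 5 hrs before beta-lactamase substrate loading at room temperature.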

Test [6] deals with Glucocorticoid receptor (Homo sapiens) (UniProt P04150). The test is described as follows: GR-GFP Redistribution (AID 450;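 active = compounds whose dose series gives a full or clear partial fitted curve of increased nuclear translocation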; also: potency is read from the fitted curve at half-maximal effect). The following applies: U2OS GR-GFP nuclear translocation, laser cytometry, 2 h.
Glucocorticoid receptor (Homo sapiens), sequence (P04150 whole entry, looked up): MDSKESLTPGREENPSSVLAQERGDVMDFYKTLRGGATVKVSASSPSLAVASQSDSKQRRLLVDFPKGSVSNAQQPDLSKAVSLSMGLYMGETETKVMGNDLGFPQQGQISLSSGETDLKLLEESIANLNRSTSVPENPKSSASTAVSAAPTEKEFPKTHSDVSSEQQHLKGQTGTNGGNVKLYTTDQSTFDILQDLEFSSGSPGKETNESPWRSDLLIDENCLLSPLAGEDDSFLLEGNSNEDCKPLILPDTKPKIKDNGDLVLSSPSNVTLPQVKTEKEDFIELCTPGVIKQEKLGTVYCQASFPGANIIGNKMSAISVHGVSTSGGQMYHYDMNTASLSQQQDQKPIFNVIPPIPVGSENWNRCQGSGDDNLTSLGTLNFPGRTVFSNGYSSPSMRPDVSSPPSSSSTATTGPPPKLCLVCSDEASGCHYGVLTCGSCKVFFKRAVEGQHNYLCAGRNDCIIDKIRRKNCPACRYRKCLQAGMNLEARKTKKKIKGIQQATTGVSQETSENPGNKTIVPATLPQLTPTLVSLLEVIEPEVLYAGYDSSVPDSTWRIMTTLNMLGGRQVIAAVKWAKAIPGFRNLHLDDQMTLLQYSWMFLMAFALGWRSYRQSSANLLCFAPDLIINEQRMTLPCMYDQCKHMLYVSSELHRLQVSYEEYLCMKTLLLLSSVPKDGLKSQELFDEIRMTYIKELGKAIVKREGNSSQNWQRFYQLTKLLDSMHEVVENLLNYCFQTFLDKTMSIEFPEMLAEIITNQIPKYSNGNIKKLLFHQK
Test [7] has the same target. The test is described as follows: GR-EFC Redistribution (AID 451; calls by dose curve; also: potency is read from the fitted curve at half-maximal effect). The note with it: CHO-K1 GR-EFC translocation, beta-gal luminescence, 2 h. The procedure, abridged:
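CHO-K1 cells stably expressing nuclear-localized β-gal enzyme acceptor and GR fused C-terminally to the enzyme donor fragment; ligand-driven nuclear translocation restores β-gal by complementation. Compounds titrated up to 46 uM final, 2 h at 37 °C; luminescence read.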

In test [8] the target is Mitogen-activated protein kinase 10 (Mus musculus) (UniProt Q61831). The test can be described thus: JNK3 AlphaScreen Assay (AID 530).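 Also: kinase came from lysate of stimulated human HepG2 cells; % is scaled to controls: 0 for no effect and ±100 for the full control effect.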 The note with it: JNK3 lysate, c-Jun phosphorylation; series mostly up to 11.4 µM. The procedure, abridged: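 Phosphorylation of biotinylated GST-cJun(1-79) at Ser73 is measured by AlphaScreen proximity luminescence. Enzyme is JNK3 in HepG2 lysates activated with interleukin-1beta and tumor necrosis factor alpha; ATP is 10 uM final.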
On the technique in general: In Alpha technology, singlet oxygen from a donor bead excites a nearby acceptor bead.

In test [9] the target is 3',5'-cyclic-AMP phosphodiesterase 4B (Homo sapiens) (UniProt Q07343). The test is described as follows: qHTS Assay for Inhibitors of PDE-IV (AID 607; active = well fitted activation curve with a large enough effect in the main read-out, with a control signal flat, not every such curve was filed as active; also: % of control where 0% means no effect). The following applies: HEK293 ACTOne CNG channel cells, membrane potential fluorescence; series mostly up to 22.9 µM. In short, it runs like this: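 ACTOne HEK293 cells carry a modified cAMP-gated CNG channel and express endogenous PDE4; plated 1000 cells/well, compounds up to 22.9 uM final. Membrane-potential dye fluorescence (ex 535/em 590) was read; parental cells received 10 uM forskolin + 100 uM RO 20-1724.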
3',5'-cyclic-AMP phosphodiesterase 4B (Homo sapiens), sequence (Q07343 whole entry, looked up): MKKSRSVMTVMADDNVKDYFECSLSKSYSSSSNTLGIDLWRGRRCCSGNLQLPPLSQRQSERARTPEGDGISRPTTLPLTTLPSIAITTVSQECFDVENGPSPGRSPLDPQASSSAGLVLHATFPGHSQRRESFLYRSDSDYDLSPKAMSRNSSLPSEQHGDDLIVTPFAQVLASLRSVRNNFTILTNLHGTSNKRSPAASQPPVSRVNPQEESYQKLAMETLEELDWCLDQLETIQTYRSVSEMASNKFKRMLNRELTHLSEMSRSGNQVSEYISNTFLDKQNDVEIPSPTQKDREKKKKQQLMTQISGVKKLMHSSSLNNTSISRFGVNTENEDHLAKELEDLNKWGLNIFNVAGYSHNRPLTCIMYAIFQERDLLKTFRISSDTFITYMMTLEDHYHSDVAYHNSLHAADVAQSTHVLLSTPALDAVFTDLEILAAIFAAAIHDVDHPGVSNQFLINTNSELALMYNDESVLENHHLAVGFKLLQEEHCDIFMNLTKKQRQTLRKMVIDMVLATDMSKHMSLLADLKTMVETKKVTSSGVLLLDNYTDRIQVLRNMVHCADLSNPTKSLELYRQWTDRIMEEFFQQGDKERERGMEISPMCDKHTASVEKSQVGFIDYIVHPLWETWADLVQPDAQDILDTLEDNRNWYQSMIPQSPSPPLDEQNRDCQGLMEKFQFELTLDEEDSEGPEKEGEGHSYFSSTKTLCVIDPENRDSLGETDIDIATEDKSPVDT
(In general: qHTS replaces the single test concentration by a dilution series.)

Molecules are shown by their SMILES. Values without a mark were called inactive. Records with an inconclusive call do not appear. Calls of active or inactive are those of the source. Unless noted, calls follow the shape of the dose curve; as a rule, active = well fitted curve in either direction with a large enough effect (not every such curve was filed as active); inconclusive = small, poorly fitted or top-dose-only effect, or another doubt; inactive = flat fitted curve, though single readings scatter. Where only a bound is given, the exact number is not on record here.

Lysosomal acid glucosylceramidase (Homo sapiens), sequence (P04062 whole entry, looked up): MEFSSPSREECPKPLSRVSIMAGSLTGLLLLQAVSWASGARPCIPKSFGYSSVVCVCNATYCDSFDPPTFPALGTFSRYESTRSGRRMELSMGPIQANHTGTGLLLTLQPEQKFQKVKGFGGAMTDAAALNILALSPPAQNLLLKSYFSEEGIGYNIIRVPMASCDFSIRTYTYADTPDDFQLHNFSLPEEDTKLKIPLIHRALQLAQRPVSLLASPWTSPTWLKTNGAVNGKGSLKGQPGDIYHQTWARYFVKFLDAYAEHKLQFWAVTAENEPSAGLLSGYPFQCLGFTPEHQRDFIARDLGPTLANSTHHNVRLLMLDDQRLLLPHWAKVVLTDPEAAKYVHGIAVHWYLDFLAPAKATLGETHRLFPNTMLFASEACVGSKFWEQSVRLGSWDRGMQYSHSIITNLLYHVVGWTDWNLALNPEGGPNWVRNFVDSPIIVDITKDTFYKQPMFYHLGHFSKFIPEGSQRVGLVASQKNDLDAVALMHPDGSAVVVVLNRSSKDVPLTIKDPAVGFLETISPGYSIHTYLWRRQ

Regarding `O=C(O)Cc1cc(Cl)ccc1O`, the results for the Potency in test [1], in test [6] and in [7] were over 11.4 µM, over 46 µM and over 9.22 µM, respectively. For the same compound, the activity change, negative = inhibition is -8.98% in test [2] and -0.2% in [4]. Besides, the Potency entry in [3], in test [8] and in test [9] was “inactive” throughout. Moreover, the activity, negative = inhibition in [5] was 20.2%.

Turning to `O=S(=O)(O)c1cc(N=[N+]([O-])c2cc(S(=O)(=O)O)c3ccccc3c2)cc2ccccc12`, the Potency in test [1] was over 11.4 µM; in [3] it was 1.26 µM (active); in test [6], over 46 µM; in test [7] it was over 9.22 µM. Besides, the activity change, negative = inhibition in test [2] was 5.38%; in test [4], 8.26%. The activity, negative = inhibition in test [5] is -2.62%. The Potency result in [8] and in [9] was “inactive” in each case.

As to `Cn1c(=O)c2[nH]c(CS(=O)(=O)Cc3nc4c([nH]3)c(=O)n(C)c(=O)n4C)nc2n(C)c1=O`, the Potency in test [1] was over 11.4 µM; in test [6], over 46 µM; in test [7] it was over 9.22 µM. The activity change, negative = inhibition in [2] is -5.52%; in [3], -21.1% [at 2.29 µM]; in test [4], -4.99%. In [5], the activity, negative = inhibition was -2.96%. For the same compound, the Potency result in test [8] and in test [9] was “inactive” in each case.

Regarding `N[C@@H]1[C@@H]2[C@@H]3C[C@H]4N(CC[C@@]14C(=O)C(=O)O)CC3=CCO[C@@H]2CC(=O)O`, the results for the Potency in [1], in test [6] and in test [7] were over 11.4 µM, over 46 µM and over 9.22 µM, respectively. For the same compound, the activity change, negative = inhibition in [2] is -3.74%; in [4], 4.96%. The Potency result in [3], in test [8] and in test [9] was “inactive” each time. The activity, negative = inhibition in [5] was 6.97%.

As to `COCCNc1nc(-c2ccc(C(=O)N(C)C)cc2)nc2ccccc12`, the Potency in [1] was over 11.4 µM; in [3], 20 µM (active); in test [6], over 46 µM; in test [7] it was over 46 µM. The activity change, negative = inhibition is 11.7% in [2] and 17.9% in test [4]. Moreover, the activity, negative = inhibition in test [5] was 1.02%. The Potency result in test [8] and in test [9] was “inactive” in each case.

Regarding `OCCCN=C1CCCCC1`, the Potency in test [1] was over 11.4 µM; in test [6] it was over 46 µM; in test [7], over 9.22 µM. Besides, the activity change, negative = inhibition in [2] was 14.4%; in [4], 7.24%. Further, the Potency entry in [3], in [8] and in test [9] was “inactive” in each case. For the same compound, in test [5], the activity, negative = inhibition is -19.6%.

On to `O=C(O)C/C(=C\c1ccccc1)C(=O)O`, for which the Potency in test [1] is over 11.4 µM; in test [6], over 46 µM; in test [7], over 9.22 µM. The figures for the activity change, negative = inhibition in test [2] and in [4] were 7.15% and -2.46%, respectively. Besides, the Potency entry in test [3], in test [8] and in test [9] was “inactive” in each case. The activity, negative = inhibition in test [5] is 10.5%.

`NC(Cc1ccccc1)=NCC(=O)O`: the Potency in test [1] was over 11.4 µM; in test [6] it was over 46 µM; in test [7] it was over 9.22 µM. Further, the activity change, negative = inhibition in test [2] is 2%; in test [4], -0.213%. Further, the Potency result in [3], in test [8] and in test [9] was “inactive” throughout. In test [5], the activity, negative = inhibition is -4.46%.

With `N=C(N)SCc1cccc(-c2nc3ccccc3c(=O)o2)c1`, the Potency is over 11.4 µM in test [1], over 46 µM in [6] and over 9.22 µM in test [7]. Besides, the activity change, negative = inhibition in test [2] was 0.968%; in test [3], -10.3% [at 2.29 µM]; in test [4] it was 10.1%. The activity, negative = inhibition in test [5] is 2.22%. The Potency result in test [8] and in [9] was “inactive” throughout.

With `Nc1nc2c(c(=O)[nH]1)N[C@H](CCNc1ccc(C(=O)O)cc1)CN2`, the Potency in [1] was over 11.4 µM; in test [6] it was over 46 µM; in [7], over 9.22 µM. For the same compound, the activity change, negative = inhibition in test [2] is -0.0764%; in test [4] it was 14.5%. Moreover, the Potency result in test [3], in test [8] and in test [9] was “inactive” each time. The activity, negative = inhibition in [5] was -3.77%.

`Cc1ncc(CSC(=N)N)n1Cc1ccccc1`: the results for the Potency in test [1], in test [6] and in test [7] were over 11.4 µM, over 46 µM and over 9.22 µM, respectively. Also, the activity change, negative = inhibition in test [2] was 6.64%; in test [4], -15.5%. The Potency entry in [3], in test [8] and in test [9] was “inactive” each time. The activity, negative = inhibition in [5] is 4.51%.

Turning to `CC1(C)O[C@H]2[C@@H](O1)[C@@H](On1nnc3ccc(Cl)cc31)O[C@@H]2[C@@H]1COC(C)(C)O1`, the Potency in [1] is over 11.4 µM; in test [6], over 46 µM; in test [7], over 9.22 µM. The figures for the activity change, negative = inhibition in [2], in [3] and in test [4] were -0.0878%, -10.9% [at 2.29 µM] and 3.42%, respectively. The activity, negative = inhibition in test [5] is 2.63%. The Potency result in test [8] and in test [9] was “inactive” throughout.

For `C[N+](C)(C)CCCSc1nc2ccccc2[nH]1`, the figures for the Potency in test [1], in test [6] and in [7] were over 11.4 µM, over 46 µM and over 9.22 µM, respectively. The activity change, negative = inhibition in [2] is -2.62%; in [4] it was -15.2%. For the same compound, the Potency entry in [3], in test [8] and in [9] was “inactive” throughout. Further, the activity, negative = inhibition in test [5] is -0.948%.

In the case of `O=C(O)[C@@H]1Cc2c([nH]c3ccccc23)[C@@H](CCCCO)N1`, the Potency in [1] was over 11.4 µM; in [6] it was over 46 µM; in test [7], over 9.22 µM. Also, the activity change, negative = inhibition in test [2] was -12.4%; in [3], -9.6% [at 2.29 µM]; in test [4] it was 3.55%. The activity, negative = inhibition in test [5] was -0.601%. For the same compound, the Potency entry in [8] and in [9] was “inactive” each time.
